# Data from the supplement of paper PMC6555819.
# Experiments:
# Assay in all cases: PBM binding z-score (relative to random genomic background probes); higher = stronger binding; sequences stand for … in GC…GCGATTGACAGCGTAGAATGAAGG
# [1] = test system: FXR:RXRa (NR concentration 270 nM, RXRa partner concentration 90 nM)
# Method in brief: (§1)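 Custom Agilent 4×180K protein-binding microarrays carried double-stranded probes. Their 34-nt variable regions held direct-repeat seeds, single-nucleotide variants, half-site ablations and random human genomic background sequences. Arrays were incubated 1 h with ligand-free nuclear receptor dimers in PBS pH 7.4, 2% milk, 0.02% Triton X-100, 1 mM DTT, 0.2 mg/mL BSA and 0.4 mg/ml salmon testes DNA. Antibodies against each partner (one per run) detected binding, and scanned fluorescence was regression-normalized. Binding z-scores use random background probes as reference.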
# [2] = test system: LXRa:RXRa (NR concentration 270 nM, RXRa partner concentration 90 nM)
# Method in brief: as §1
# [3] = test system: LXRa homodimer (NR concentration 270 nM)
# Method in brief: as §1
# [4] = test system: LXRb:RXRa (NR concentration 270 nM, RXRa partner concentration 90 nM)
# Method in brief: as §1
# [5] = test system: LXRb homodimer (NR concentration 270 nM)
# Method in brief: as §1
# [6] = test system: PPARa:RXRa (NR concentration 270 nM, RXRa partner concentration 90 nM)
# Method in brief: as §1
# [7] = test system: PPARg:RXRa (NR concentration 180 nM, RXRa partner concentration 90 nM)
# Method in brief: as §1
# [8] = test system: PPARg:RXRa 270nM:90nM, anti-RXR (NR concentration 270 nM, RXRa partner concentration 90 nM)
# Method in brief: as §1
# [9] = test system: PPARg:RXRa 30nM:10nM, anti-RXR (NR concentration 30 nM, RXRa partner concentration 10 nM)
# Method in brief: as §1
# [10] = test system: PPARg:RXRa 90nM:30nM, anti-RXR (NR concentration 90 nM, RXRa partner concentration 30 nM)
# Method in brief: as §1
# [11] = test system: PPARg:RXRa DBDmut IVT, anti-RXR (DBD mutation: RXRa K156A/R161A, NR concentration 270 nM, RXRa partner concentration 90 nM)
# Method in brief: as §1
# [12] = test system: PPARg:RXRa IVT, anti-PPARg (NR concentration 270 nM, RXRa partner concentration 90 nM)
# Method in brief: as §1
# [13] = test system: PPARg DBDmut:RXRa IVT, anti-PPARg (DBD mutation: PPARg1 K132A/R137A, NR concentration 270 nM, RXRa partner concentration 90 nM)
# Method in brief: as §1
# [14] = test system: PPARg DBDmut IVT, anti-PPARg (DBD mutation: PPARg1 K132A/R137A, NR concentration 270 nM)
# Method in brief: as §1
# [15] = test system: PPARg homodimer (NR concentration 180 nM)
# Method in brief: as §1
# [16] = test system: PXR:RXRa (NR concentration 270 nM, RXRa partner concentration 90 nM)
# Method in brief: as §1
# [17] = test system: PXR homodimer (NR concentration 270 nM)
# Method in brief: as §1
# [18] = test system: RARa:RXR (NR concentration 270 nM, RXRa partner concentration 90 nM)
# Method in brief: as §1
# [19] = test system: RARa homodimer (NR concentration 270 nM)
# Method in brief: as §1
# [20] = test system: RARb:RXRa (NR concentration 270 nM, RXRa partner concentration 90 nM)
# Method in brief: as §1
Sequence,PBM binding z-score [1],PBM binding z-score [2],PBM binding z-score [3],PBM binding z-score [4],PBM binding z-score [5],PBM binding z-score [6],PBM binding z-score [7],PBM binding z-score [8],PBM binding z-score [9],PBM binding z-score [10],PBM binding z-score [11],PBM binding z-score [12],PBM binding z-score [13],PBM binding z-score [14],PBM binding z-score [15],PBM binding z-score [16],PBM binding z-score [17],PBM binding z-score [18],PBM binding z-score [19],PBM binding z-score [20]
ACTCGGAAGACAAAGGTCAGAGCTACGCCAGTGA,3.29,3.7,1.47,3.28,0.387,4.48,4.43,4.75,2.83,4.83,0.385,1.77,0.488,-0.549,2.44,3.25,0.247,3.84,0.864,4.07
TCAGACAGGTGGAGGTAACTCAGGTACGCAGTCG,0.494,1.77,-0.167,0.998,0.354,0.55,0.357,1.4,3.1,2.3,1.72,-0.0459,0.459,-0.319,0.082,0.506,0.154,0.233,0.265,0.399
TCTTGTAGATCAAGCAGGTTAATAAAGCCTGAGT,0.189,0.118,-0.263,0.262,-0.449,0.639,-0.267,0.922,2.43,1.6,1.48,0.498,-0.163,0.466,0.27,0.447,0.326,0.406,0.125,-0.0389
CCTAGTTGGTCAAGAGGTCACACACCGGATATGA,5.19,5.02,3.61,4.58,0.768,5.71,5.69,5.36,3.16,4.81,2.07,4.43,0.763,0.00136,3.36,4.96,1.63,5.63,1.6,4.83
TCTAGTAGATCAGCAGGTTAAGAAAGCTGGCCAA,0.258,0.127,-0.552,0.373,-0.762,0.734,-0.257,1.37,2.66,2.06,1.99,0.125,-0.189,-1.02,0.292,0.255,-0.699,0.387,-0.353,0.266
AGAACGAGGGCATTGAGTTGATAGCACGGGTGGC,0.832,0.491,-0.273,0.0744,-0.545,1.26,1.02,0.78,-0.308,6.55e-05,2.94,2.27,0.115,-0.519,0.179,2.79,9.1,0.267,-0.274,1.87
CCAGACAGGTGAGAAGGTAAATCAGCCTCGATTA,0.109,0.108,-0.129,0.141,-0.154,0.484,0.39,0.456,0.0319,0.15,0.792,0.856,-0.421,-0.384,0.684,0.0672,-0.0292,0.359,-0.00331,0.508
